Publication PMC7862700, “An all-to-all approach to the identification of sequence-specific readers for epigenetic DNA modifications on cytosine”

How the values were obtained:
Assay in all cases: DAPPL (digital affinity profiling via proximity ligation, sequencing); 10 mM Tris-HCl pH 7.5, 50 mM NaCl, 1 mM DTT, 4% glycerol, room temperature, 30 min; GST-TFs on glutathione beads, 16-mer random dsDNA library, 0.1% formaldehyde crosslink after washing; high values mean tight binding
FLI1 = target: T1, FLI1 (Homo sapiens, UniProt Q01543 1-452); details: protein: recombinant; tags: N-terminal GST; dsDNA, one strand shown
T1 sequence: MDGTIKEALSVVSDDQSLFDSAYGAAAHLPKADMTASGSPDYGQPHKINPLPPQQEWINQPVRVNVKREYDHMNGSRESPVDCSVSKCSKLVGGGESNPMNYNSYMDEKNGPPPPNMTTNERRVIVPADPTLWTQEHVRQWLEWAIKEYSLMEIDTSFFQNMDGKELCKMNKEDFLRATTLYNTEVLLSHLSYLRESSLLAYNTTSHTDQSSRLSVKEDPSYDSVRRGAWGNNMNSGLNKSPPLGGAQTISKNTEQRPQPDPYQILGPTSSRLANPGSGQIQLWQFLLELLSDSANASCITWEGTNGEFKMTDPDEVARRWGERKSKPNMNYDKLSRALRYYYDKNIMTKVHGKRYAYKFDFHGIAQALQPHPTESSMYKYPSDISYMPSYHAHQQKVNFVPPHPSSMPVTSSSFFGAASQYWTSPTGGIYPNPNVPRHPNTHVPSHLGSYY
In short: (§1)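 Yeast served to express human transcription factors as GST fusions, which were then captured on glutathione beads and labelled with DNA barcodes. Pooled with a tag-only sample, they were incubated with 200 nmole of a 16-mer random double-stranded DNA library for 30 min at room temperature in Tris/NaCl/DTT/glycerol buffer, washed, crosslinked with 0.1% formaldehyde, ligated by proximity, amplified by PCR and sequenced. Dividing each hexamer's read frequency for a factor by its frequency for the tag-only sample gives the binding signal.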

ELK1 = target: T2, ELK1 (Homo sapiens, UniProt P19419 1-428); details: protein: recombinant; tags: N-terminal GST; dsDNA, one strand shown
T2 sequence: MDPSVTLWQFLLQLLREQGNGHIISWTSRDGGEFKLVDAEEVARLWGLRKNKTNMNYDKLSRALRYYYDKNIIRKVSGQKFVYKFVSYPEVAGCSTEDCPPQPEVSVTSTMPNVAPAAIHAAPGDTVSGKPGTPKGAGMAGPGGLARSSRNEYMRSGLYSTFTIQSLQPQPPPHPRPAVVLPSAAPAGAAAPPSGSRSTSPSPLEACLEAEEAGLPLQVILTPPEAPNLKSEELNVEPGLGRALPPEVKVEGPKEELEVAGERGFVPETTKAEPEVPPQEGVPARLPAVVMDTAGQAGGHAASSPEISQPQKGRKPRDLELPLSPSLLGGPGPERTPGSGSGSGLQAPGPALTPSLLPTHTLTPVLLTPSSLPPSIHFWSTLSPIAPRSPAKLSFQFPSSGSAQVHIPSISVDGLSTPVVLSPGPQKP
In short: as §1

ERG = target: T3, ERG (Homo sapiens, UniProt P11308 1-479); details: protein: recombinant; tags: N-terminal GST; dsDNA, one strand shown
T3 sequence: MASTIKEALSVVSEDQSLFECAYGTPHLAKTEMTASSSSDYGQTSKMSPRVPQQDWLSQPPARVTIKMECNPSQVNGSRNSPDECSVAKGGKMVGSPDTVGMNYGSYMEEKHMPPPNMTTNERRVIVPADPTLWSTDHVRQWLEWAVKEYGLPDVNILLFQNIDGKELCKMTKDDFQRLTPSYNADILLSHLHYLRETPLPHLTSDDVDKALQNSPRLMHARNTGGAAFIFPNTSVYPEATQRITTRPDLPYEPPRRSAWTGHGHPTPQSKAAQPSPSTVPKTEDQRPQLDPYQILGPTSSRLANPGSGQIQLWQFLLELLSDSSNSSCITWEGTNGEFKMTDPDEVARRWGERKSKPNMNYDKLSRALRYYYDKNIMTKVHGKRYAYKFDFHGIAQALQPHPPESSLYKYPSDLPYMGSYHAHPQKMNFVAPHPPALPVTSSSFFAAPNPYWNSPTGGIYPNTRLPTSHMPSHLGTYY
In short: as §1

ELF1 = ELF1 (Homo sapiens, UniProt P32519 1-619); details: protein: recombinant; tags: N-terminal GST; dsDNA, one strand shown
In short: as §1

EHF = target: T4, EHF (Homo sapiens, UniProt Q9NZC4 1-300); details: protein: recombinant; tags: N-terminal GST; dsDNA, one strand shown
T4 sequence: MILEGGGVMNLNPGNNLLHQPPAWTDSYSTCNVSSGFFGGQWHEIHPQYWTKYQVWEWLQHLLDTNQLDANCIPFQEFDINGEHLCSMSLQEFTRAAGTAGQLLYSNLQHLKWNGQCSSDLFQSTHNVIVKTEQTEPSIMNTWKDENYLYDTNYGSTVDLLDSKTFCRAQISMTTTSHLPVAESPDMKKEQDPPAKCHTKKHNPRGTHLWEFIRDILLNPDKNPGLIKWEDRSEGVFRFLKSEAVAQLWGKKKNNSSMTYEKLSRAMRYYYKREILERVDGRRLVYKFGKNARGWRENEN
In short: as §1

SPI1 = SPI1 (Homo sapiens, UniProt P17947 1-270); details: protein: recombinant; tags: N-terminal GST; dsDNA, one strand shown
In short: as §1

SPIB = SPIB (Homo sapiens, UniProt Q01892 1-262); details: protein: recombinant; tags: N-terminal GST; dsDNA, one strand shown
In short: as §1

ELK3 = target: T5, ELK3 (Homo sapiens, UniProt P41970 1-407); details: protein: recombinant; tags: N-terminal GST; dsDNA, one strand shown
T5 sequence: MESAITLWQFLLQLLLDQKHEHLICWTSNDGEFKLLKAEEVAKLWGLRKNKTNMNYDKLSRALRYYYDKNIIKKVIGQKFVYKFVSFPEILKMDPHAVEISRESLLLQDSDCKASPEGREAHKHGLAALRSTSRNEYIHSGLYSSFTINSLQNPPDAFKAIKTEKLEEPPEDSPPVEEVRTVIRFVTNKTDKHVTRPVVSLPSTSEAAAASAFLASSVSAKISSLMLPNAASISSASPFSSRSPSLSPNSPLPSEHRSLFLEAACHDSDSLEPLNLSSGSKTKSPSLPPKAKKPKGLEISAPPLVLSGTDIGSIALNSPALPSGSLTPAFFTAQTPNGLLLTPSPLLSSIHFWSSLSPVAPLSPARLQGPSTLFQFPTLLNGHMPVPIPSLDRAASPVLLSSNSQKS
In short: as §1

FEV = target: T6, FEV (Homo sapiens, UniProt Q99581 1-238); details: protein: recombinant; tags: N-terminal GST; dsDNA, one strand shown
T6 sequence: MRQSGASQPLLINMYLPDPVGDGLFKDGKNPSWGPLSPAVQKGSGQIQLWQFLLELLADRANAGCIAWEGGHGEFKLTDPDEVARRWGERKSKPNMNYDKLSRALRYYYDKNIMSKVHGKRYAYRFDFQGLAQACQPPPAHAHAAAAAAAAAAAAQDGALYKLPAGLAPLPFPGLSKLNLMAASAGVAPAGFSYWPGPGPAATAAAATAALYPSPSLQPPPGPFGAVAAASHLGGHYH
In short: as §1

ETV5 = ETV5 (Homo sapiens, UniProt P41161 1-510); details: protein: recombinant; tags: N-terminal GST; dsDNA, one strand shown
In short: as §1

HSF1 = HSF1 (Homo sapiens, UniProt Q00613 1-529); details: protein: recombinant; tags: N-terminal GST; chain copies: 3; dsDNA, one strand shown
In short: as §1

SPIC = target: T7, SPIC (Homo sapiens, UniProt Q8N5J4 1-248); details: protein: recombinant; tags: N-terminal GST; dsDNA, one strand shown
T7 sequence: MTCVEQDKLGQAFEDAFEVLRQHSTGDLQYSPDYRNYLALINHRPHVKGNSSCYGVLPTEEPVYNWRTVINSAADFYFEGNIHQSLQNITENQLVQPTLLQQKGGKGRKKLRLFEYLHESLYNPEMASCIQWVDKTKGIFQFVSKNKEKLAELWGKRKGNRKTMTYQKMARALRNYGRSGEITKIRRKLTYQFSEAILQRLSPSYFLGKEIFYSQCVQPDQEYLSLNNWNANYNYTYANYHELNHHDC
In short: as §1

ELF4 = ELF4 (Homo sapiens, UniProt Q99607 1-663); details: protein: recombinant; tags: N-terminal GST; dsDNA, one strand shown
In short: as §1

ETV2 = target: T8, ETV2 (Homo sapiens, UniProt O00321 1-342); details: protein: recombinant; tags: N-terminal GST; dsDNA, one strand shown
T8 sequence: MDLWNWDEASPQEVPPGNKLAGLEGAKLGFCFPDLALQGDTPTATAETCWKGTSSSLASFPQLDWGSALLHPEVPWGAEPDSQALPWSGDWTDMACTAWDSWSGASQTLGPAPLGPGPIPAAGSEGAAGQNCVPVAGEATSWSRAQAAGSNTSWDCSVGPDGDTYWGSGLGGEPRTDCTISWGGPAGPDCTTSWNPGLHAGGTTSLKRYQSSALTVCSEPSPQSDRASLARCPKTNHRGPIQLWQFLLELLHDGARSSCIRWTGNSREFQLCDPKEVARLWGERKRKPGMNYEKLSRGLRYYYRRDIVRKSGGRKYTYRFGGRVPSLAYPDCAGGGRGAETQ
In short: as §1

ELF3 = target: T9, ELF3 (Homo sapiens, UniProt P78545 1-371); details: protein: recombinant; tags: N-terminal GST; dsDNA, one strand shown
T9 sequence: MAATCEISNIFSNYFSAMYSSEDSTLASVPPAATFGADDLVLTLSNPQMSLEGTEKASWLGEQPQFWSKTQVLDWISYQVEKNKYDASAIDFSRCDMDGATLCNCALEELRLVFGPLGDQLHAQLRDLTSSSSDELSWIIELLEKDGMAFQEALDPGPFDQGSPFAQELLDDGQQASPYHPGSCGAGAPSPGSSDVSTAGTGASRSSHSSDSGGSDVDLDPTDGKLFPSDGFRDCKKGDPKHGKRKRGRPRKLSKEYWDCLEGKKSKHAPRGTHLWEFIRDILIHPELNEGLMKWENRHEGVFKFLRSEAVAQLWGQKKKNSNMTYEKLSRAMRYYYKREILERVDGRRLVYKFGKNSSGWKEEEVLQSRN
In short: as §1

ETV1 = ETV1 (Homo sapiens, UniProt P50549 1-477); details: protein: recombinant; tags: N-terminal GST; dsDNA, one strand shown
In short: as §1

Chain of ETV5 (P41161 whole entry): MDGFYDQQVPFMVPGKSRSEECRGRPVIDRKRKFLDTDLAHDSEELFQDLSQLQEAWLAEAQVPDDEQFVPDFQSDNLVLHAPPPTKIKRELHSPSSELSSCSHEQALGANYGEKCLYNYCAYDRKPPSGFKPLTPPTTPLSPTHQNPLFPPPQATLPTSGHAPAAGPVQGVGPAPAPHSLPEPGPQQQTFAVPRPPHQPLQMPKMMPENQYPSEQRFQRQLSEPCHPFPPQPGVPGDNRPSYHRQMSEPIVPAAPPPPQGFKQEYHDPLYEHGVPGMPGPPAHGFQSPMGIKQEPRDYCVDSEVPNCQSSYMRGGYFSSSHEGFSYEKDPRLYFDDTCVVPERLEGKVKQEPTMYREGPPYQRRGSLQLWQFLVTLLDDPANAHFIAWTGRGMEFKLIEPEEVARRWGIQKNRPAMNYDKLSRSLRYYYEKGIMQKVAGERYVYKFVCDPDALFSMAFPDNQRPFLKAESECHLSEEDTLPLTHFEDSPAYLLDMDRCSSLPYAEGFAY
Chain of SPIB (Q01892 whole entry): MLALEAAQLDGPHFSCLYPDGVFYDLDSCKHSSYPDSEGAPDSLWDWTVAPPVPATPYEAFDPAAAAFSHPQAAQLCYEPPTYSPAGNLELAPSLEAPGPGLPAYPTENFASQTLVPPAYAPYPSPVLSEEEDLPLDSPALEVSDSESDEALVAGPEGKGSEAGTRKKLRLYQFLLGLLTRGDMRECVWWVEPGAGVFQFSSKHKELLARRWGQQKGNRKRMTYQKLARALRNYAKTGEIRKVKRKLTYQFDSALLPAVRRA
Chain of HSF1 (Q00613 whole entry): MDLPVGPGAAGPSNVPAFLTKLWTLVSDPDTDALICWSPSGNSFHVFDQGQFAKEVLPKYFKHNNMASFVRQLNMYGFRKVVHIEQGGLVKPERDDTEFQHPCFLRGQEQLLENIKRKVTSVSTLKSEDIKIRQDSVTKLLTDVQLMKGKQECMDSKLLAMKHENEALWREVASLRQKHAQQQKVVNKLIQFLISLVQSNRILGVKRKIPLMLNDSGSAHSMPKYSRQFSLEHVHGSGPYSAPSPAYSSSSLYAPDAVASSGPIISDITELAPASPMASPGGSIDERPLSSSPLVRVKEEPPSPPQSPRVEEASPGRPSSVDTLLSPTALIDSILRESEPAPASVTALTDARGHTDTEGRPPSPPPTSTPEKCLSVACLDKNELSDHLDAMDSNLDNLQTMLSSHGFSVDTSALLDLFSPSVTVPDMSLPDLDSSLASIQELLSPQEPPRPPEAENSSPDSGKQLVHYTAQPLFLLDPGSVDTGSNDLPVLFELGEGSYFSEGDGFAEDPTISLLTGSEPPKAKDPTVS
Chain of ELF4 (Q99607 whole entry): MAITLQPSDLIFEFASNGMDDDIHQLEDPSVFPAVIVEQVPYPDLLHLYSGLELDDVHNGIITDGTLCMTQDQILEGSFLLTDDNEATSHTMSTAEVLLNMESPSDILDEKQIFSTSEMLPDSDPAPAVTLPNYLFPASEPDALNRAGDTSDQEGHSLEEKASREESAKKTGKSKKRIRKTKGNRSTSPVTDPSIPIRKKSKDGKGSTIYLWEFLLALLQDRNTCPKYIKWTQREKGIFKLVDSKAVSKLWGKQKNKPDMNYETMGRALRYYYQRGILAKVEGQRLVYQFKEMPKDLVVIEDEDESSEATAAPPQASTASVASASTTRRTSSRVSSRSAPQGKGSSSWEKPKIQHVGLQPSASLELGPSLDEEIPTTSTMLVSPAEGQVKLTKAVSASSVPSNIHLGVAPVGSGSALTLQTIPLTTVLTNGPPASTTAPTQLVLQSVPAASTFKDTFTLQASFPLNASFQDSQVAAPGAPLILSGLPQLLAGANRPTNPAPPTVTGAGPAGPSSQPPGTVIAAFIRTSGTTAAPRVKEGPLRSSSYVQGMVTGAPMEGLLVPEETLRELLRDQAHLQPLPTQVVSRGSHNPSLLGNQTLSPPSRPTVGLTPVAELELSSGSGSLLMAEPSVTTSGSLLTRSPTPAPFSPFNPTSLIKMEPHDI
Chain of ETV1 (P50549 whole entry): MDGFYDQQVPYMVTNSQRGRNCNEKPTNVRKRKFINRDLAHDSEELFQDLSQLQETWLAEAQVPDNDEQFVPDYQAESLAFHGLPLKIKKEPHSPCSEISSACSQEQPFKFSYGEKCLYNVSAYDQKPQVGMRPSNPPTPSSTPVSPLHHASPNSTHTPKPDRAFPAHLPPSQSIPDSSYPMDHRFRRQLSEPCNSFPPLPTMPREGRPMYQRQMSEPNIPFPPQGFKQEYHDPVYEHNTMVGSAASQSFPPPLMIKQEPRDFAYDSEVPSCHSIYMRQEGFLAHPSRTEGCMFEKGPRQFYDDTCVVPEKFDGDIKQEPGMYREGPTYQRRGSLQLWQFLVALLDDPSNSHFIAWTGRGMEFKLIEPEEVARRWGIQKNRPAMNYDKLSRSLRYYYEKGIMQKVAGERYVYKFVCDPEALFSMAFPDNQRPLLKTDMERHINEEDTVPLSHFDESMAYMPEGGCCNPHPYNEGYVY
Chain of ELF1 (P32519 whole entry): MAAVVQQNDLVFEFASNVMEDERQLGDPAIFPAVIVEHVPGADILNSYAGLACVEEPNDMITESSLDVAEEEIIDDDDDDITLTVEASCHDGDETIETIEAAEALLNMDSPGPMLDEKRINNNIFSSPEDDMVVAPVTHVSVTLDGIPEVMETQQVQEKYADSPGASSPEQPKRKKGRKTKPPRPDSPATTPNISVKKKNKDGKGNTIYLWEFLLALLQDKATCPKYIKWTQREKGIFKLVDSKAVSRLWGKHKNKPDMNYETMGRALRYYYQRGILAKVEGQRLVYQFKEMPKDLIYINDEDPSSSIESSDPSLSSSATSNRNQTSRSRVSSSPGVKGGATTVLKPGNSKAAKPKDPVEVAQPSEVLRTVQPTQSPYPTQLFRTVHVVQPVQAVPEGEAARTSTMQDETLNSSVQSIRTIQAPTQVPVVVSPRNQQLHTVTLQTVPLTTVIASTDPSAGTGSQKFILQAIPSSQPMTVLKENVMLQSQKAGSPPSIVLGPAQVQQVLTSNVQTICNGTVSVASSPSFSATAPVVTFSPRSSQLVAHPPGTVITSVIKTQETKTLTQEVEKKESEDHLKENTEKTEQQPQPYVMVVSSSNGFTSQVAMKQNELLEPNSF

GGAACA
binding signal (FLI1): 1.06 fold enrichment (6-mer frequency, TF over GST control)
binding signal (ELK1): 1.09 fold enrichment (6-mer frequency, TF over GST control)
binding signal (ERG): 1.16 fold enrichment (6-mer frequency, TF over GST control)
binding signal (ELF1): 1.02 fold enrichment (6-mer frequency, TF over GST control)
binding signal (EHF): 1.12 fold enrichment (6-mer frequency, TF over GST control)
binding signal (SPI1): 1.15 fold enrichment (6-mer frequency, TF over GST control)
binding signal (SPIB): 1.18 fold enrichment (6-mer frequency, TF over GST control)
binding signal (ELK3): 1.12 fold enrichment (6-mer frequency, TF over GST control)
binding signal (FEV): 1.01 fold enrichment (6-mer frequency, TF over GST control)
binding signal (ETV5): 1.16 fold enrichment (6-mer frequency, TF over GST control)
binding signal (HSF1): 1.32 fold enrichment (6-mer frequency, TF over GST control)
binding signal (SPIC): 1.1 fold enrichment (6-mer frequency, TF over GST control)
binding signal (ELF4): 1 fold enrichment (6-mer frequency, TF over GST control)
binding signal (ETV2): 1.11 fold enrichment (6-mer frequency, TF over GST control)
binding signal (ELF3): 1.09 fold enrichment (6-mer frequency, TF over GST control)
binding signal (ETV1): 1.08 fold enrichment (6-mer frequency, TF over GST control)
